# Assay outcomes (PubChem BioAssay)
# Autofluor counter – counter-screen for toxin protease inhibitors: compound fluorescence | compound autofluorescence counterscreen, microsphere flow cytometry; active compounds read high | fluorescence intensity (concentration not given with the values) | 360,000 compounds, 3.1% hits; in the data active means fluorescence intensity above about 16000; inconclusive means no clear call, values can overlap the other calls
# BoNT-A LC inh2 – BoNT A light chain protease inhibition; multiplex microsphere protease substrate cleavage, flow cytometry; inhibition, % at 10 µM; 360,000 compounds, 0.17% hits; AID 588499; further: plate controls were buffer without enzyme for full effect and enzyme alone for no effect
# TcdB GH inh – blocks C. difficile toxin B glycohydrolase activity; TcdB glycohydrolase enzymatic assay, plate reader; 350,000 compounds, 0.24% hits; AID 652162; P18177; inhibition, % at 9.99 µM; in the data active means inhibition above about 10%
# Target sequence (P18177 whole entry, looked up): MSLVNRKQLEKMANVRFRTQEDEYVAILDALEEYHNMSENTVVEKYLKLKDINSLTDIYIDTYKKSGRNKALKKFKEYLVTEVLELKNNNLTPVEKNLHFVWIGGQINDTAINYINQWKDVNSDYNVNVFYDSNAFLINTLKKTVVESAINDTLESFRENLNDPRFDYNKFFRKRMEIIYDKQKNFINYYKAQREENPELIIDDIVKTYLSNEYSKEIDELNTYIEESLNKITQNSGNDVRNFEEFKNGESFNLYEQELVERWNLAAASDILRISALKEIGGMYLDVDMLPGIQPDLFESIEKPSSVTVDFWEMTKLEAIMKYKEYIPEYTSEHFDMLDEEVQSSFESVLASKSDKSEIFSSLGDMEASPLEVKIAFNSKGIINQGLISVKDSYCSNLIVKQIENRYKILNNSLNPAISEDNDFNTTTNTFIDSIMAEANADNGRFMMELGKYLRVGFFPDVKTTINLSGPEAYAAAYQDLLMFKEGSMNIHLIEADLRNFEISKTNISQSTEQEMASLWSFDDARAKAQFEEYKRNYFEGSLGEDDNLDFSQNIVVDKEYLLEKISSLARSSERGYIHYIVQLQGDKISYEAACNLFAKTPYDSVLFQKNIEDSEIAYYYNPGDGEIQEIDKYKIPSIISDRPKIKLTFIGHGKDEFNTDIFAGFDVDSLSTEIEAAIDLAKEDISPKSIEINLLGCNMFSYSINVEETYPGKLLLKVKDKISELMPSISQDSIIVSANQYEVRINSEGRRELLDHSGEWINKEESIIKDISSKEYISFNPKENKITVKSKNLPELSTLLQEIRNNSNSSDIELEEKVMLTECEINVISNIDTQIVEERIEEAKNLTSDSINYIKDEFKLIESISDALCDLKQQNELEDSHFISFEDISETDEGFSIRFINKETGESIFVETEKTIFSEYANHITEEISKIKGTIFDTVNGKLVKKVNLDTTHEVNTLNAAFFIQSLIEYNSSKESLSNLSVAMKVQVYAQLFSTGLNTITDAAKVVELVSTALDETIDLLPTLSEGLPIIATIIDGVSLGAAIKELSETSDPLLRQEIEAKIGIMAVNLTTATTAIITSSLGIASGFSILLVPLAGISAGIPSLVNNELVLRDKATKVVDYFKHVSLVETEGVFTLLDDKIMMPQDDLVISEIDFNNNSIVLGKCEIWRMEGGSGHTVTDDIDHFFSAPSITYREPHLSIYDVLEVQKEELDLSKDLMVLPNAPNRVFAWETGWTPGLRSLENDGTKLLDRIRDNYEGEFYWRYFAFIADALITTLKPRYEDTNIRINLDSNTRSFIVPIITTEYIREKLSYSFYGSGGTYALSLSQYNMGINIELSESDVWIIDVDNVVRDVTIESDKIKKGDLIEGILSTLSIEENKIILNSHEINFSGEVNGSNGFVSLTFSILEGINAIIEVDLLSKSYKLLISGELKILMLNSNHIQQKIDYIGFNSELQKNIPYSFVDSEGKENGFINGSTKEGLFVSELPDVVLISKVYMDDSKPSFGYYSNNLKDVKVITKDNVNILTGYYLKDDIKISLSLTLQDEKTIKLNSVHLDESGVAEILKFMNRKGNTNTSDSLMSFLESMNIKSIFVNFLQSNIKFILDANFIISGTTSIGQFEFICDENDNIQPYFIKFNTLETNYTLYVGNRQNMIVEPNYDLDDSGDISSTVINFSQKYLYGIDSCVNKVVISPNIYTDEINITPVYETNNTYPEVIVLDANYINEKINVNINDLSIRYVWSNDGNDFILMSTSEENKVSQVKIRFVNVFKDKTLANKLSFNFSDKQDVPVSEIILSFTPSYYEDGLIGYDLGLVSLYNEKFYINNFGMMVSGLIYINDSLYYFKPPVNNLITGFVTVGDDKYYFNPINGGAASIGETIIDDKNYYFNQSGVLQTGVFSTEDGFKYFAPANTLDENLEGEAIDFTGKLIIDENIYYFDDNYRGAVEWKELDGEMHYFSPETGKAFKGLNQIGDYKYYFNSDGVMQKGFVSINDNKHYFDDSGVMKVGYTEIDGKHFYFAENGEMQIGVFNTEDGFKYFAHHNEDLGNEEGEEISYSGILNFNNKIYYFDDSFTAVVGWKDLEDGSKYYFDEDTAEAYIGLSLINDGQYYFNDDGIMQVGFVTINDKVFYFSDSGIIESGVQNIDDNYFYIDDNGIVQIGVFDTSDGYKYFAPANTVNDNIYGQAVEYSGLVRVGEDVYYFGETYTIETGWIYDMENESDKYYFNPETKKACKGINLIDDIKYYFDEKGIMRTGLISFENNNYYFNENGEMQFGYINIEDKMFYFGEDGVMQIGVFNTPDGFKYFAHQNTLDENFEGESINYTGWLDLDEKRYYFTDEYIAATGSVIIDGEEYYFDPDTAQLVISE
# Anthrax LF prot – blocks Bacillus anthracis lethal factor protease | inhibition, % at 10 µM | multiplex microsphere protease cleavage assay, LF | 360,000 compounds, 0.12% hits; further: plate controls were buffer without enzyme for full effect and enzyme alone for no effect
# BoNT-F LC inh – BoNT F light chain protease inhibition; Multiplex microsphere protease cleavage assay, flow cytometry; inhibition, % at 10 µM; 360,000 compounds, 0.22% hits; AID 588497; in the data active means inhibition above about 35%, passing the limit was not always enough; inconclusive means no clear call, values can overlap the other calls; further: plate controls were buffer without enzyme for full effect and enzyme alone for no effect
# * = called active by the depositor; ? = inconclusive; . = no result shown. Many of the other results were omitted from the sample, so hits are more common in it than they were. Unless noted, no stated cut-off is given here; in the data, active means inhibition above about 30%; inconclusive means no clear call, values can overlap the other calls; inactive means below that.
SMILES,Autofluor counter,BoNT-A LC inh2,TcdB GH inh,Anthrax LF prot,BoNT-F LC inh
O=C(/C=C/c1ccco1)NCC1(c2ccccc2)CCCC1,2153,0.0,.,0.5,3.6
Cc1ocnc1C(=O)Nc1ccc(Cl)cc1,20071*,-1.7,.,-6.3,-4.2
C[C@H](NC(=O)[C@H]1[C@H](CO)[C@H]2Cn3c(ccc(-c4ccccc4)c3=O)[C@H]2N1C)c1ccccc1,.,.,-0.9,.,.
CN1OC[C@@H]2CN(Cc3ccc4c(c3)OCO4)[C@H](c3ccc(N4CCCCC4)cc3)C[C@@H]21,23460*,-14.6,1.1,-21.9,15.4
CC(=NCCN1CCOCC1)c1c(O)n(-c2ccccc2C)c(=O)[nH]c1=O,23519*,-2.5,.,-0.2,-2.2
O=C(CN1CCN(c2nc(-c3ccc(F)cc3)cs2)CC1)Nc1ccc2c(c1)OCO2,16899*,-1.7,2.7,-5.3,-5.9
CS(=O)(=O)c1ccc(N2CCOCC2)c(S(C)(=O)=O)c1,20225*,-0.3,-0.2,0.9,-0.5
C/C=C(\C)CN1CCN(c2ccccc2F)CC1,23234*,0.3,.,-2.4,-3.7
COc1ccccc1S(=O)(=O)N[C@H]1CC[C@@H](CCNC(=O)C2CCCC2)O[C@@H]1CO,.,.,-4.2,.,.
Cc1nn(C)c(=O)n1-c1ccc(Oc2ccccc2)cc1,21312*,3.2,.,-2.1,3.5
COc1ccc(C(=O)Nn2c(SCC(=O)N3CCC(C)CC3)nc3ccccc3c2=O)cc1,20975*,?,.,-0.2,-4.9
O=C(C1=C[C@@H](c2csc3ccccc23)C[C@@H](OCCCCO)O1)N1CCCCCCC1,.,.,-7.4,.,.
CN(C)c1ccc(/C=C/c2cc[n+](C)cc2)cc1,16151*,-3.2,.,-7.6,-7.1
C/C=C/c1cnc2c(c1)C(=O)N([C@H](C)CO)C[C@H](C)[C@@H](CN(C)C(=O)NC1CCCC1)O2,.,.,0.0,.,.
O=C1C2C3C=CC(C2C(=O)N1CCCO)C1C2C(=O)N(CCCO)C(=O)C2C31 (stereo unspecified),21305*,-2.6,.,1.0,-1.9
O=C(Nc1cc(C(F)(F)F)ccc1N1CCOCC1)c1cncc(Br)c1,22690*,-9.6,.,-1.2,-11.2
C[C@@H]1CN([C@H](C)CO)C(=O)c2ccccc2-c2ccccc2CO[C@H]1CN(C)S(=O)(=O)c1ccccc1,.,.,0.4,.,.
O=S(=O)(Nc1ccc(S(=O)(=O)Nc2nccs2)cc1)c1ccc(Br)cc1,5904,0.3,0.3,-4.5,-2.3
Nc1nnc(SCc2ccc(F)cc2)n1-c1ccccc1,21997*,-7.7,.,1.0,-6.6
CC(=O)Nc1ccc(S(=O)(=O)N2CCN(CCCOc3ccccc3Cl)CC2)cc1,5838,-0.2,.,-2.5,-3.7
COc1ccc(-c2n[nH]c(C)c2-c2cscn2)c(O)c1,4377,-1.4,0.4,7.5,-7.9
Cc1ccc(-c2ccc3c(c2)O[C@@H](CN(C)S(C)(=O)=O)[C@H](C)CN([C@H](C)CO)S3(=O)=O)cc1,.,.,3.0,.,.
Cc1noc(C)c1C(=O)Nc1ccc(Cl)cc1C(F)(F)F,23519*,-1.0,1.0,-7.1,-2.5
Cn1ccnc1SCC(=O)Nc1cc(C(F)(F)F)ccc1N1CCOCC1,16282*,?,.,-1.1,1.0
C[C@@H]1CN([C@@H](C)CO)C(=O)c2cc(-c3cccc(C#N)c3)cnc2O[C@@H]1CN(C)C(=O)C1CC1,.,.,0.3,.,.
SMILES,Autofluor counter,BoNT-A LC inh2,TcdB GH inh,Anthrax LF prot,BoNT-F LC inh
Cc1sc(NC(=O)c2ccco2)c(CN2CCN(c3ccccn3)CC2)c1C,23314*,-0.4,.,-2.5,-2.4
CCOC(=O)CSc1nc2cc(C(=O)N3CCC(C(N)=O)CC3)ccc2c(=O)n1-c1ccccc1,21305*,4.8,.,1.5,4.1
O=C(CSCc1ccccn1)Nc1ccccc1,2399,-1.0,.,-1.3,-20.6
COc1ccc(C(C)=O)cc1COC(=O)c1ccc(N)c([N+](=O)[O-])c1,4054,0.0,0.4,1.7,-0.7
C[C@H]1CN([C@@H](C)CO)S(=O)(=O)c2ccc(-c3cccnc3)cc2O[C@H]1CN(C)C(=O)c1ccc2c(c1)OCO2,.,.,0.1,.,.
CCO[C@H]1OC(C(=O)NCc2ccccc2)=C[C@@H](c2csc3ccccc23)[C@@H]1CCCO,.,.,-0.3,.,.
COC(=O)c1sccc1NC(=O)c1ccccc1Br,4644,-0.7,3.1,0.6,-15.2
CC(C)(C)NC(=S)NCc1cccnc1,23776*,-1.6,.,-1.9,-2.3
Cc1cc(-n2c(C)cc(C(=O)COc3ccc4ccc(=O)oc4c3)c2C)no1,12223,-2.1,.,-3.3,-13.6
Cc1ccccc1Oc1ncnc2sccc12,18377*,4.0,.,-17.4,4.5
Cc1cc(C(F)(F)F)nc(SCC(=O)Nc2ccccc2)n1,22832*,?,-0.2,-1.0,-4.5
FC(F)Sc1nnc(-c2cccs2)n1-c1ccccc1,19168*,1.3,.,1.9,0.6
CC[N+](CC)(CC)CCC(O)(c1ccccc1)C1CCCCC1 (stereo unspecified),5473,0.7,0.2,3.3,-3.0
C[C@H](CO)N1C[C@H](C)[C@@H](CN(C)Cc2ccc(Cl)c(Cl)c2)Oc2c(NC(=O)c3ccc(-c4nccs4)cc3)cccc2C1=O,.,.,-2.1,.,.
CCn1c(C(=O)NCCCN2CCc3ccccc3C2)cc2sccc21,24380*,-1.1,.,-1.5,-3.4
Cc1ccc(Oc2cc(-n3nc(C)cc3C)ncn2)cc1,22017*,?,.,-1.9,-0.9
CCSc1ncnc2sc3c(c12)CCC3,20242*,1.1,.,-1.0,0.8
COc1ccc(NC(=O)N(C)C[C@H]2OCCCC[C@H](C)Oc3ccc(N(C)C)cc3C(=O)N([C@H](C)CO)C[C@H]2C)cc1,.,.,-24.6,.,.
COC(=O)c1sccc1NC(=O)c1cc(C)on1,17750*,?,1.1,-1.2,-9.1
C=C(C)CSc1nnc(-c2cc(OC)c(OC)c(OC)c2)n1N,21195*,-5.0,.,1.1,-5.9
Cc1ccc(S(=O)(=O)N2CC(CO)=CCC2c2ccccc2)cc1 (stereo unspecified),.,.,25.5*,.,.
O=S(=O)(c1ccccc1)N1CC[C@@H]2[C@H]1c1cc(C#CC3CCCCC3)ccc1N[C@@H]2CO,.,.,0.6,.,.
CCc1ccc(N2CC(C(=O)Nc3ccc(OC)c(S(=O)(=O)N4CCOCC4)c3)CC2=O)cc1 (stereo unspecified),3577,-0.4,1.2,-8.0,-0.6
C[C@H](CO)N1C[C@H](C)[C@@H](CN(C)Cc2ccc(C(=O)Nc3ccccc3N)cc2)Oc2ccc(NS(=O)(=O)c3cn(C)cn3)cc2CC1=O,.,.,-1.1,.,.
COc1ccc(NC(=O)N[C@H]2CC[C@H](CC(=O)NC3CCCCC3)O[C@@H]2CO)cc1,.,.,-0.6,.,.
O=C1CC(N(Cc2ccc3c(c2)OCO3)C(=O)Nc2ccc(F)cc2)C(=O)N1c1ccccc1 (stereo unspecified),23094*,?,.,-0.4,2.0
CC(=O)N1CCN=C1SCc1ccc(Br)cc1,5306,-0.5,0.6,0.3,-7.2
